# Assay results published in PubChem BioAssay.
# Where “and” joins values, the source holds several entries; their conditions need not be identical. Identical values can stand only once. A number with no mark means an inactive call. Calls of active or inactive are those of the source.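 How the source made its calls, unless noted: active means binding below the plate cutoff, the plate median minus 3 SD, with a reading above zero; inconclusive means below the plate cutoff but reading exactly zero; inactive means the rest.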
# Tested on: not listed separately
# Experiment: cytosolic pH regulators acting via V-ATPase – S. cerevisiae, pHLuorin, HTS validation (AID 504600; in the data active means response above about 15%;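 further: plate controls were DMSO for no effect and reference compound for full effect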)
# Settings: V-ATPase proton transport, at 10 µM, stronger effect = higher value
row,Compound,response
1,NS(=O)(=O)c1cc2c(cc1Cl)NC(C1C[C@H]3C=C[C@@H]1C3)NS2(=O)=O (stereo partly drawn),-7.8%
2,CC(=O)NC1C(OCc2ccccc2)OC(COC(C)=O)C(OC(C)=O)C1OC(C)=O (stereo not drawn),-3.81%
3,O=CNC1CCCc2c1[nH]c1ccc(Cl)cc21 (stereo not drawn),0.49%
4,O=C(O)CP(=O)(O)O,-1.85%
5,Cc1cccc(Nc2ccccc2C(=O)O)c1C,-29.3%
6,CC1(C)CC(NCc2ccccc2)CCO1 (stereo not drawn),5.23%
7,Cc1ccccc1C(=O)NCC(=O)O,109% (active)
8,CCOc1cc2c3c(c1)C(C)=CC(C)(C)N3C(=O)C2=O,-5.76%
9,O=C(N1CCCC1)C12CC3CC(C1)CC(C(=O)N1CCCC1)(C3)C2,0.92%
10,O=C(NC(Nc1ccccn1)C(Cl)(Cl)Cl)c1ccccc1 (stereo not drawn),-1.51%
11,COc1cc(NC(=S)NC(=O)c2cccs2)ccc1NC(=O)C(C)C,1.32%
12,COc1ccc(CCN(C)CCCC(C#N)(c2cc(OC)c(OC)c(OC)c2)C(C)C)cc1OC (stereo not drawn),0.22%
13,O=C1C(Cc2c[nH]c3ccccc23)NC(=S)N1Cc1ccccc1 (stereo not drawn),-1.19%
14,CC(C)(C)C(=O)NC(=S)NNC(=O)c1ccncc1,2.56%
15,CCOC(=O)N1CCN(Cc2nc(Cc3cccc(F)c3)no2)CC1,2.06%
16,C[C@@H]1C[C@H](Nc2ccccc2)c2ccccc2N1C(=O)c1cccnc1,-5.05%
17,OC(CCN1CCCC1)(c1ccccc1)C1CCCCC1 (stereo not drawn),-6.1%
18,Cc1cc(Cl)cc2c1NC(=O)[C@]21[C@@H]2C(=O)N(Cc3ccccc3)C(=O)[C@@H]2[C@@H]2CCCN21,3.96%
19,O=C(/C=C/c1ccco1)Nc1ccccc1C(=O)O,3.27%
20,CC(C)c1ccc(/C=C/C(=O)O)cc1,1.59%

row,Compound,response
1,CCN(CC)CC(=O)Nc1c(C)cccc1C,-5.61% and -5.05%
2,CC1=C(C)C(=O)C(CCCCC#CCCCC#CCO)=C(C)C1=O,1.96%
3,COc1cc(C=NCC2OCCc3ccccc32)cc(OC)c1 (stereo not drawn),1.44%
4,CN(C)CCCN1c2ccccc2CCc2ccccc21,-0.62%
5,COc1ccc2nc(S(=O)Cc3ncc(C)c(OC)c3C)[nH]c2c1 (stereo not drawn),0.81%
6,COc1ccc(CNCCC2(C(C)C)CCOC(C)(C)C2)cc1 (stereo not drawn),2.72%
7,COc1cccc(CN2C(=O)N(C(C)C)C(N(O)C(=O)NC(C)C)C2(C)C)c1OC (stereo not drawn),-0.84%
8,Cc1ccc(S(=O)(=O)N[C@@H](Cc2ccccc2)C(=O)CCl)cc1,-3.47%
9,COCCN(CCOC)Cc1c(C)[nH]c2c(C)c(C)ccc2c1=O,5.64%
10,CCOC(=O)C(NC(=O)CCC(=O)Nc1ccc(S(N)(=O)=O)cc1)C(O)c1ccccc1 (stereo not drawn),-6.43%
11,Cc1ccccc1N1C(N)=NC(N)=NC1(C)C,1.38%
12,CC1Cc2ccccc2N1NC(=O)c1ccc(Cl)c(S(N)(=O)=O)c1 (stereo not drawn),2.79%
13,CC1=C(/C=C/C(C)=C/C=C/C(C)=C/C(=O)O)C(C)(C)CCC1,-0.05%
14,N/C(=N\OC(=O)/C=C/c1ccccc1)c1ccc(Br)cc1,-3.5%
15,CCOc1ccc(C(=O)C(C)=O)c(OCC)c1,1.92%
16,COc1ccc(C=O)c(OC)c1,-1.57%
17,CC1=NN(c2ccccc2)C(=O)C1,0.56%
18,COCC1CCCN(Cc2cn[nH]c2-c2cc3ccccc3o2)C1 (stereo not drawn),1.33%
19,CC1(C)CC(=O)C(C2=NC(C)(C)Cc3ccccc32)=C(O)C1,1.49%

# Tested on: anti-desmoglein-3 scFv antibody binding to human DSG3
# Experiment: blockers of pathogenic pemphigus antibody–desmoglein-3 binding – biochemical, validation compound set, bead-based, flow cytometry, pilot screen (AID 588368);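 further: signal is the median channel fluorescence of bead-bound GFP antibody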
# Settings: Protein G beads, DSG3-Fc, scFv-GFP binding, at 10 µM, stronger effect = lower value
row,Compound,binding (% of control)
1,NS(=O)(=O)c1cc2c(cc1Cl)NC(C1C[C@H]3C=C[C@@H]1C3)NS2(=O)=O (stereo partly drawn),97.3%
2,CC(=O)NC1C(OCc2ccccc2)OC(COC(C)=O)C(OC(C)=O)C1OC(C)=O (stereo not drawn),104%
3,O=CNC1CCCc2c1[nH]c1ccc(Cl)cc21 (stereo not drawn),95.9%
4,O=C(O)CP(=O)(O)O,105%
5,Cc1cccc(Nc2ccccc2C(=O)O)c1C,101%
6,CC1(C)CC(NCc2ccccc2)CCO1 (stereo not drawn),101%
7,Cc1ccccc1C(=O)NCC(=O)O,103%
8,CCOc1cc2c3c(c1)C(C)=CC(C)(C)N3C(=O)C2=O,101%
9,O=C(N1CCCC1)C12CC3CC(C1)CC(C(=O)N1CCCC1)(C3)C2,101%
10,O=C(NC(Nc1ccccn1)C(Cl)(Cl)Cl)c1ccccc1 (stereo not drawn),99.8%
11,COc1cc(NC(=S)NC(=O)c2cccs2)ccc1NC(=O)C(C)C,96.8%
12,COc1ccc(CCN(C)CCCC(C#N)(c2cc(OC)c(OC)c(OC)c2)C(C)C)cc1OC (stereo not drawn),99.8%
13,O=C1C(Cc2c[nH]c3ccccc23)NC(=S)N1Cc1ccccc1 (stereo not drawn),94.9%
14,CC(C)(C)C(=O)NC(=S)NNC(=O)c1ccncc1,105%
15,CCOC(=O)N1CCN(Cc2nc(Cc3cccc(F)c3)no2)CC1,94.8%
16,C[C@@H]1C[C@H](Nc2ccccc2)c2ccccc2N1C(=O)c1cccnc1,102%
17,OC(CCN1CCCC1)(c1ccccc1)C1CCCCC1 (stereo not drawn),97.4%
18,Cc1cc(Cl)cc2c1NC(=O)[C@]21[C@@H]2C(=O)N(Cc3ccccc3)C(=O)[C@@H]2[C@@H]2CCCN21,104%
19,O=C(/C=C/c1ccco1)Nc1ccccc1C(=O)O,105%
20,CC(C)c1ccc(/C=C/C(=O)O)cc1,94.5%

row,Compound,binding (% of control)
1,CCN(CC)CC(=O)Nc1c(C)cccc1C,94.5% and 99.9%
2,CC1=C(C)C(=O)C(CCCCC#CCCCC#CCO)=C(C)C1=O,103%
3,COc1cc(C=NCC2OCCc3ccccc32)cc(OC)c1 (stereo not drawn),103%
4,CN(C)CCCN1c2ccccc2CCc2ccccc21,99.7%
5,COc1ccc2nc(S(=O)Cc3ncc(C)c(OC)c3C)[nH]c2c1 (stereo not drawn),104%
6,COc1ccc(CNCCC2(C(C)C)CCOC(C)(C)C2)cc1 (stereo not drawn),97.2%
7,COc1cccc(CN2C(=O)N(C(C)C)C(N(O)C(=O)NC(C)C)C2(C)C)c1OC (stereo not drawn),97.4%
8,Cc1ccc(S(=O)(=O)N[C@@H](Cc2ccccc2)C(=O)CCl)cc1,99%
9,COCCN(CCOC)Cc1c(C)[nH]c2c(C)c(C)ccc2c1=O,105%
10,CCOC(=O)C(NC(=O)CCC(=O)Nc1ccc(S(N)(=O)=O)cc1)C(O)c1ccccc1 (stereo not drawn),101%
11,Cc1ccccc1N1C(N)=NC(N)=NC1(C)C,104%
12,CC1Cc2ccccc2N1NC(=O)c1ccc(Cl)c(S(N)(=O)=O)c1 (stereo not drawn),99.5%
13,CC1=C(/C=C/C(C)=C/C=C/C(C)=C/C(=O)O)C(C)(C)CCC1,101%
14,N/C(=N\OC(=O)/C=C/c1ccccc1)c1ccc(Br)cc1,100%
15,CCOc1ccc(C(=O)C(C)=O)c(OCC)c1,97%
16,COc1ccc(C=O)c(OC)c1,101%
17,CC1=NN(c2ccccc2)C(=O)C1,101%
18,COCC1CCCN(Cc2cn[nH]c2-c2cc3ccccc3o2)C1 (stereo not drawn),99.9%
19,CC1(C)CC(=O)C(C2=NC(C)(C)Cc3ccccc32)=C(O)C1,91.7%
